# Data reported in PubChem BioAssay (Tox21).
# “And” between values parts separate entries of the source, which are not always exact repeats. Equal entries are not always repeated. Results filed as inconclusive are left out. The source made the active and inactive calls. The call rests on the fitted dose curve; in most records, active means well fitted cell-killing curve with a large enough effect in the repeat runs; inconclusive means weak or mixed curves; inactive means flat fitted curve, though single readings scatter.
# Assay: qHTS RealTime-Glo MT Cell Viability Assay in HepG2 cells - 8 hour (AID 1224873); further: nearly all actives have a fitted effect of over 55% in size
# Settings: RealTime-Glo luminescence; series mostly up to 76.8 µM; viability change, negative = cytotoxic: at the top concentration
# How it was run: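 HepG2 cells (600/well) mixed with RealTime-Glo MT reagent, settled 5 h at 37 C/5% CO2 before compound addition. Nonlytic NanoLuc luminescence from viable-cell prosubstrate reduction read repeatedly during 40 h treatment at 37 C.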
# On the % scale 0 is the no-effect control and ±100 the full control effect; potency means the concentration at half of the fitted maximal effect.
SMILES,"viability change, negative = cytotoxic",Potency
COP(=S)(OC)Oc1nc(Cl)c(Cl)cc1Cl,-4.46% (inactive),
[O-][Cl+3]([O-])([O-])O,3.53% (inactive),
CCCCC/C=C\C/C=C\C/C=C\C/C=C\CCCC(=O)NCC(=O)O,-0.132% [at 35.3 µM] (inactive),
O=Cc1ccccc1,1.49% (inactive),
N#CC(C#N)=NNc1cccc(Cl)c1,-16.9% (inactive),
CC[C@H](C)[C@H]1O[C@]2(C=C[C@@H]1C)C[C@@H]1C[C@@H](C/C=C(\C)[C@@H](O[C@H]3C[C@H](OC)[C@@H](O[C@H]4C[C@H](OC)[C@@H](NC)[C@H](C)O4)[C@H](C)O3)[C@@H](C)/C=C/C=C3\CO[C@@H]4[C@H](O)C(C)=C[C@@H](C(=O)O1)[C@]34O)O2,,15.5 µM (active)
Nc1cc(Cl)ccc1Cl,3.34% (inactive),
C1=CCC=C1,0.742% (inactive),
BrCC(Br)(Br)Br,-9.57% (inactive),
O=C1C2(Cl)C3(Cl)C4(Cl)C(Cl)(Cl)C5(Cl)C3(Cl)C1(Cl)C5(Cl)C24Cl (stereo not drawn),,42.9 µM (active) and 46.9 µM (active)
O=C1C(Cl)=C(Cl)C(=O)C(Cl)=C1Cl,,43.5 µM (active) and 21.9 µM (active)
CSC(C)(C)/C=N/O,5.12% (inactive),
NC(=O)C(Cl)Cl,0.0712% (inactive),
CN(C)CCc1c[nH]c2ccccc12,-1.11% (inactive),
CCCCn1cc[n+](C)c1 (tested in a mixture with another compound),-0.0274% (inactive),
CCC(C)c1cccc(C(C)CC)c1O (stereo not drawn),-15.8% (inactive),
Fc1ccc(C(OCCN2CCN(CCCc3ccccc3)CC2)c2ccc(F)cc2)cc1,,23.9 µM (active)
CCN(CC)CCN1C(=O)CN=C(c2ccccc2F)c2cc(Cl)ccc21,-8.76% [at 35.3 µM] (inactive),
